VDR inh – Inhibitors of the vitamin D receptor (VDR): qHTS; 400,000 tested, 0.93% active; VDR-SRC2-3 peptide fluorescence polarization, 2 h; Potency, µM, hits mostly inhibitors; AID 504847, 2011; Vitamin D3 receptor (Homo sapiens), P11473
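Signal is fluorescence polarization, reporting how far test compounds block the interaction of VDR with the SRC2-3 coregulator peptide after a 2 h room-temperature incubation.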
TrxR1 inh – qHTS Assay for Inhibitors of Mammalian Selenoprotein Thioredoxin Reductase 1 (TrxR1): qHTS; 390,000 tested, 1% active; Thioredoxin reductase 1, cytoplasmic (Rattus norvegicus), O89049; AID 588453, 2011; Potency, µM (top dose mostly 114 µM), most hits filed as inhibitors; recombinant rTrxR1, NADPH fluorescence consumption, selenite substrate; further: nearly all actives have a fitted effect of over 65% in size
Target sequence (O89049 whole entry, looked up): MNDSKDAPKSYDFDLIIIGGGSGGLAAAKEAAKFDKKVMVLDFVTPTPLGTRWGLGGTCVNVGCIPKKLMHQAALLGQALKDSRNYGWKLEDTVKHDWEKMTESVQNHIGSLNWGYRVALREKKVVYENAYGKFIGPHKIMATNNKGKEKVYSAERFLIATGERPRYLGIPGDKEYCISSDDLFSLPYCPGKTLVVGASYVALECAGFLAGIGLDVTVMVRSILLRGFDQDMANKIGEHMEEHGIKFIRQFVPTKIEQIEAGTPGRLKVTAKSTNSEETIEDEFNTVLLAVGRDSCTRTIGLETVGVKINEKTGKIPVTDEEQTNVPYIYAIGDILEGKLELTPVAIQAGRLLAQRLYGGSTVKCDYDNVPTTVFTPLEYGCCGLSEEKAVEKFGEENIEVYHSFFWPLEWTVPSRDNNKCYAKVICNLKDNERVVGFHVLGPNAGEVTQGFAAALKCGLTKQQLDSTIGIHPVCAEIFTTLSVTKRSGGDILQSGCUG
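Rat TrxR1 (90 nM in the dispensed reagent) was pre-reduced with 400 uM NADPH for 5 min at room temperature, then incubated with compound for 15 min. After 400 uM selenite was added, NADPH fluorescence (Ex 340/Em 450 nm) was followed for 8 min.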
GCN5L2 inh – qHTS Assay for Inhibitors of GCN5L2. Histone acetyltransferase KAT2A (Homo sapiens), Q92830. GCN5L2 HAT assay, ThioGlo1 CoA-SH fluorescence. Potency, µM (top dose mostly 58.9 µM), most hits filed as inhibitors. 390,000 tested, 0.21% active. AID 504327, 2011
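Titration-based screen in which CoA formation is detected via maleimide probe ThioGlo1 (50uM) turning fluorescent on thiol reaction; substrates H3(1-25) 75uM and acetyl-CoA 70uM, GCN5L2 20nM, 20 min incubation at room temperature.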
TrxR1 substrate – qHTS Assay for Substrates of Mammalian Selenoprotein Thioredoxin Reductase 1 (TrxR1): qHTS; 390,000 tested, 0.01% active; purified TrxR1 substrate turnover, NADPH consumption readout; Potency, µM (doses to about 114 µM); AID 588456, 2011; Thioredoxin reductase 1, cytoplasmic (Rattus norvegicus), O89049; further: nearly all actives have a fitted effect of over 50% in size
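Rat TrxR1, dispensed at 90 nM, was prereduced with 400 uM NADPH (final) for 5 min at ~22 deg C, then incubated with compound 15 min before 400 uM selenite. A first-read NADPH fluorescence drop versus no-compound background flagged substrates.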
Sfp inh – qHTS Assay for Inhibitors of Bacillus subtilis Sfp phosphopantetheinyl transferase (PPTase) | 4'-phosphopantetheinyl transferase ffp (Bacillus subtilis), Q9F4F7 | Biochemical Sfp PPTase activity, qHTS | Potency, µM, hits mostly inhibitors | 310,000 tested, 3.5% active | AID 1490, 2009;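 further: the enzyme is Sfp with the accession as filed and its product quenches rhodamine fluorescence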
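Sfp 15 nM + cpd, 15 min RT; start w/ rhodamine-CoA 5 uM, BHQ-2-YbbR 12.5 uM (final); 50 mM Hepes pH 7.6, 10 mM MgCl2, 0.01% NP-40, 0.01% BSA; read 525/598 nm at 0 and 30 min.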
GLS inhibitor – qHTS for Inhibitors of Glutaminase (GLS); GLS enzymatic activity, qHTS titration; 410,000 tested, 0.21% active; Potency, µM (top dose mostly 45.5 µM), actives largely listed as inhibitors
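Enzyme dispensed in phosphate buffer (45 mM, pH 8.2, 0.02% Tween-20), compounds pinned in, then 1 mM L-glutamine solution and the glutamate oxidase–HRP–Amplex Red mix added; fluorescence read immediately and again after 30 min at room temperature.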
Each line names hits and unclear results; the compound was inactive in the other large screens; ! = not active in a repeat. Shown are actives, neighbours in structure and some others; about 3.8% of the full set was active somewhere. The call rests on the fitted dose curve; in most records, active means well fitted curve in the direction sought with a large enough effect; inconclusive means small, poorly fitted or top-dose-only effect, or another doubt; inactive means no such curve, though single readings can be large; an effect the other way counts as inactive or inconclusive.

CCCC(O)(CCN1CCOCC1)c1ccc(Cl)cc1 (stereo not drawn)	TrxR1 inh inconclusive
Cc1ccc(C(=O)Nc2nnc(S(=O)(=O)N(C)Cc3ccco3)s2)cc1	none (no result: Sfp inh)
NC(=S)N/N=C\c1ccc(-c2cccc(Cl)c2Cl)o1	TrxR1 inh inconclusive, GCN5L2 inh inconclusive
COc1ccccc1-c1nc2c3ccccc3nc(=S)n2[nH]1	Sfp inh 44.7µM
Cc1ccccc1NC(=O)C1c2cccc[n+]2CC(=O)N1c1c(C)cccc1C (stereo not drawn)	Sfp inh 50µM
COC(=O)c1ccc(S(=O)(=O)NCc2ccco2)o1	none
NNC(=O)c1ccncc1	GCN5L2 inh inconclusive, Sfp inh inconclusive
COc1ccccc1NC(=S)Nc1cccc2cnccc12	VDR inh inconclusive, TrxR1 inh inconclusive, Sfp inh 44.7µM
COc1ccc(-c2noc3c2-c2nc(-c4ccccc4)sc2CC3)cc1	none (no result: GCN5L2 inh, Sfp inh)
CN(C)C(=S)Nc1nc2ccccc2s1	VDR inh inconclusive, TrxR1 inh inconclusive, Sfp inh 14.1µM
COc1ccc2c(c1)C(=O)[C@H](OC(=O)N[C@H]1CCCc3ccccc31)[C@@H](c1ccc(OC)c(Br)c1)O2	none (no result: TrxR1 inh, GCN5L2 inh, TrxR1 substrate, GLS inhibitor)
CCCn1nnnc1SCC(=O)Nc1sc(C)c(C)c1C#N	Sfp inh 50µM
O=C(NNC(=S)NC(=O)c1ccccc1)c1cccc([N+](=O)[O-])c1	GLS inhibitor inconclusive
CCc1cccc(CC)c1NC(=S)NCCc1ccc(O)c(O)c1	TrxR1 inh 6.3µM, GLS inhibitor inconclusive
O=C(O)CCCN1C(=O)/C(=C/c2ccc(-c3nc4ccccc4s3)o2)SC1=S	Sfp inh 40µM, GLS inhibitor inconclusive
Cn1nc([N+](=O)[O-])nc1N1CCN(c2ccc(F)cc2)CC1	none
CC(=O)Nc1ccc(S(=O)(=O)NCCSCc2ccco2)cc1	TrxR1 inh inconclusive, Sfp inh 31.6µM
CC(=O)C1=C(C)NC(SCC(=O)c2ccc(F)cc2)=C(C#N)C1c1ccco1 (stereo not drawn)	TrxR1 inh inconclusive, Sfp inh inconclusive
Cc1nc([N+](=O)[O-])c(N2CCOCC2)n1Cc1ccccc1	none
Cc1oc(-c2cc(F)ccc2F)nc1CN1CCN(c2ncnc3ccccc23)CC1	Sfp inh 39.8µM
Cc1nc([N+](=O)[O-])c(N2CCN(Cc3ccccc3)CC2)n1Cc1ccccc1	none
CCC(=O)Nc1cc(C(=O)OCC(=O)c2ccc(Cl)cc2Cl)ccc1C	none
Cc1cc(NC(=O)CCOc2ccc(F)cc2)no1	VDR inh inconclusive, TrxR1 inh 14.1µM
O=C1CC(Cc2ccccc2)C(=O)N1Cc1ccco1 (stereo not drawn)	TrxR1 inh inconclusive, Sfp inh 14.1µM
Cc1ccccc1OCC(=O)N/N=C/c1ccncc1	none
CCS(=O)(=O)c1ncc(Cl)c(C(=O)N(Cc2ccccc2)c2ccc(OC)cc2)n1	VDR inh inconclusive, TrxR1 inh 3.5µM (no result: Sfp inh)
Cc1ccc(S(=O)(=O)N(C(=O)c2ccncc2)c2ccc(OC(=O)c3ccncc3)c3ccccc23)c(C)c1	Sfp inh 45µM
NC(=O)SCC(=O)Nc1ccc(Cl)cc1	VDR inh 28.2µM
CN(C)/N=C/c1ccc(/C=N/NC(N)=S)o1	Sfp inh 44.7µM
c1ccc(COc2ccc(CNCc3cccs3)cc2)cc1	Sfp inh 56µM

Source: PubChem
